Source: PubChem BioAssay

Each compound was assayed against Pro-neuregulin-1, membrane-bound isoform (Homo sapiens) (UniProt Q02297) (assay: small molecules binding neuregulin-1 protein – biochemical, small-molecule microarray, fluorescence 635/667, psychiatric disease protein project, primary screen (AID 1075;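 also: score combines 667 nm spot fluorescence with signal to noise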)). Conditions: NRG1 binding, 635 nm fluorescence, higher = more signal.
Sequence of Pro-neuregulin-1, membrane-bound isoform (Homo sapiens) (Q02297 whole entry, looked up, canonical isoform): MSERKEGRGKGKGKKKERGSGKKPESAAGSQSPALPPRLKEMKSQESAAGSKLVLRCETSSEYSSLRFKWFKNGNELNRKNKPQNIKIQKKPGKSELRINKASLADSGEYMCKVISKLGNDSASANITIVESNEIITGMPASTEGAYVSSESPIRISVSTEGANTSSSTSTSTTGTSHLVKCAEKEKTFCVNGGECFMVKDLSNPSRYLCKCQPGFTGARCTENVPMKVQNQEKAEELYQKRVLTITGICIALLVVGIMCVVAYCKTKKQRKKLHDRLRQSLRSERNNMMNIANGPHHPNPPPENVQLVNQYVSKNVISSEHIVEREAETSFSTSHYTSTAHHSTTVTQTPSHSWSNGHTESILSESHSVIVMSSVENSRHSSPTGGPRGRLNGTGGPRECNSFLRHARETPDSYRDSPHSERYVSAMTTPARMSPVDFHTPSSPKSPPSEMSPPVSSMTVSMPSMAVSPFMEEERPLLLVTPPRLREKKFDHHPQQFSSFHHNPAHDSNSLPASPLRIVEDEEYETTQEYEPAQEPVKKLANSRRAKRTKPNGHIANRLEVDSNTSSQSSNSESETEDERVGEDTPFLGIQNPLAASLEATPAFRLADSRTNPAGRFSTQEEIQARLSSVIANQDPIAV

Structure (SMILES) | composite z-score
O=c1cccc(CCc2ccccc2)o1 | 0.93
COc1ccc([Si](C)(C)[C@H]2[C@H](CCn3cc(CCO)nn3)O[C@@]3(C(=O)N(Cc4ccc(N5CCOC5=O)cc4)c4ccccc43)[C@@H]2C)cc1 | 1.51
C=CC[C@@H](OC(=O)Nc1ccc(OC)cc1)c1ccc(O)c2ccccc12 | 0.263
CC(c1ccccc1)C(O)C1C=CC2C(=O)NC(=O)C2N1Nc1ccccn1 (stereo not drawn) | 0.142
CC(C)CNC(=O)[C@@H]1c2ccccc2C(=O)N(Cc2cc(C(F)(F)F)cc(C(F)(F)F)c2)[C@H]1c1ccc(CO)cc1 | -0.27
C[C@]1(C(=O)NCc2ccccc2)c2ccccc2C(=O)N(Cc2cc(F)cc(C(F)(F)F)c2)[C@H]1c1ccc(CO)cc1 | -0.353
O=C1O[C@H](c2ccccc2)[C@H](c2ccccc2)N2[C@H]1[C@@H](C(=O)Nc1nc3ccccc3s1)[C@]1(C(=O)Nc3ccccc31)[C@H]2c1ccc(O)cc1 | 1.43
CN(C)CCCNC(=O)[C@@]1(Cc2ccccc2I)c2ccccc2C(=O)N(Cc2ccccc2C(F)(F)F)[C@H]1c1ccc(CO)cc1 | 1.74
CCCCCN1CC=CC23O[C@@H]4C=CCOC(=O)[C@@H]4[C@H]2C(=O)N(CCCO)[C@@H]3C1=O (stereo partly drawn) | 2.05
C=C(CCCC)/C(=C/C[C@H](OC(C)=O)c1ccc(CO)o1)c1cnc2ccccc2c1 | 0.963
CC(C)NC(=O)[C@@]1(Cc2ccccc2I)c2ccccc2C(=O)N(Cc2ccccc2)[C@H]1c1ccc(CO)cc1 | 1.38
O=C1C2C=CC(C(O)c3ccc(B(O)O)cc3)N(Nc3ccccc3)C2C(=O)N1c1ccccc1 (stereo not drawn) | 1.38
O=C1C[C@]2(c3ccc([N+](=O)[O-])cc3)C(=O)N(CC(F)(F)F)c3cc(CO)ccc3[C@H]2N1CC12CC3CC(CC(C3)C1)C2 | -0.0962
N#Cc1ccc(NN2C(C(O)c3cccs3)C=CC3C(=O)N(c4ccccc4)C(=O)C32)cc1 (stereo not drawn) | 1.93
COCCOC(=O)N1C(=O)[C@@]2(c3cc(C#CCNC(N)=O)ccc31)[C@H](C(=O)N1CCc3cc(OC)c(OC)cc3C1)[C@H]1C(=O)O[C@H](c3ccccc3)[C@H](c3ccccc3)N1[C@@H]2c1ccc(OCCO)cc1 | 0.0155
CC(=O)Nc1cc(Br)ccc1C(=O)O | 0.541
C=CCOC(=O)[C@@H]1[C@H]2C(=O)O[C@H](c3ccccc3)[C@H](c3ccccc3)N2[C@H](c2ccc(OCCOC(=O)[C@@H]3C[C@@H]4C(=O)N[C@@H](Cc5ccccc5)C(=O)N4[C@@H]3c3cccc(OCCO)c3)cc2)[C@@]12C(=O)Nc1ccc(I)cc12 | 1.03
[N-]=[N+]=NCc1ccccc1C[C@]1(C(=O)O)N=C(c2ccc(OCCCO)cc2)O[C@H]1c1ccccc1CN=[N+]=[N-] | 1.53
NCCCCCNC(=O)[C@H]1C[C@H]2C(=O)NCC(=O)N2[C@H]1c1cccc(OCCO)c1 | 1.17
COc1cc2c(cc1OC)CN(C(=O)[C@@H]1[C@H]3C(=O)O[C@H](c4ccccc4)[C@H](c4ccccc4)N3[C@H](c3ccccc3OCCO)[C@@]13C(=O)Nc1ccc(C#CCNC(N)=O)cc13)CC2 | 0.852
C=C(COC)C(=O)CC[C@H](OC(C)=O)c1cccc(OCCO)c1 | -0.13
CCOC(=O)C[C@H]1[C@H](OC(=O)Cc2ccc3c(c2)OCO3)[C@@H](NC(=O)C2CCCCC2)c2cc(OCCCO)ccc2N1C(=O)Cc1ccc(OC)cc1 | -0.054
COCCOC(=O)N1C(=O)[C@@]2(c3cc(C#CCNC(N)=O)ccc31)[C@H](c1ccc(OCCO)cc1)N1[C@H](c3ccccc3)[C@H](c3ccccc3)OC(=O)[C@H]1[C@@H]2C(=O)N1CCc2cc(OC)c(OC)cc2C1 | 0.156
COCCOC(=O)N1C(=O)[C@@]2(c3cc(C#CC4(O)CCCCCC4)ccc31)[C@H](C(=O)N1CCCCCCC1)[C@H]1C(=O)O[C@H](c3ccccc3)[C@H](c3ccccc3)N1[C@@H]2c1ccccc1OCCO | 1.17
C=C(COC)/C(=C/C[C@H](OC(=O)c1ccncc1)c1cccc(OCCO)c1)c1cc(C(=O)OC)ccc1OC | 0.555
COc1c(C)cc(-c2cc3c(c(-c4ccc(Oc5ccccc5)cc4)n2)[Si](C(C)C)(C(C)C)OC3)cc1C | -0.0614
CCOC(=O)C1=CCC(c2ccc(C#N)cc2)N(S(=O)(=O)c2ccc(C)cc2)C1 (stereo not drawn) | 1.32
CCOC(=O)C1=C[C@@H](C(C)C)N(S(=O)(=O)c2ccc(C)cc2)[C@H]1c1ccc(C(C)C)cc1 | 0.609
